Source: PubChem BioAssay (NCATS)
Records with an inconclusive call do not appear. A call without a number means that no potency is given here. Activity calls are given as the source filed them. Unless noted, calls follow the shape of the dose curve; as a rule, active = well fitted curve in the direction sought with a large enough effect; inconclusive = small, poorly fitted or top-dose-only effect, or another doubt; inactive = no such curve, though single readings can be large; an effect the other way counts as inactive or inconclusive.

What was measured:
[1] = target: Mitogen-activated protein kinase 10 (Mus musculus) (UniProt Q61831); test: JNK3 AlphaScreen Assay (AID 530; active = well fitted curve in either direction with a large enough effect, not every such curve was filed as active;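 also: kinase came from lysate of stimulated human HepG2 cells; signal reports phosphorylation of biotinylated GST-cJun 1-79 at Ser73 with 10 µM ATP; series mostly up to about 57 µM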)
How it was run: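 qHTS format: compounds tested as titrations against IL-1beta/TNF-alpha-activated HepG2 lysate JNK3 with biotin-GST-cJun substrate and 10 uM ATP at room temperature. Loss of anti-phospho-cJun AlphaScreen signal indicates inhibition.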

[2] = target: Cytochrome P450 3A4 (Homo sapiens) (UniProt P08684); test: qHTS Assay for Inhibitors and Substrates of Cytochrome P450 3A4 (AID 884); also: nearly all actives have a fitted effect of over 50% in size; also: potency is read from the fitted curve at half-maximal effect
Chain of Cytochrome P450 3A4 (Homo sapiens) (P08684 whole entry, looked up): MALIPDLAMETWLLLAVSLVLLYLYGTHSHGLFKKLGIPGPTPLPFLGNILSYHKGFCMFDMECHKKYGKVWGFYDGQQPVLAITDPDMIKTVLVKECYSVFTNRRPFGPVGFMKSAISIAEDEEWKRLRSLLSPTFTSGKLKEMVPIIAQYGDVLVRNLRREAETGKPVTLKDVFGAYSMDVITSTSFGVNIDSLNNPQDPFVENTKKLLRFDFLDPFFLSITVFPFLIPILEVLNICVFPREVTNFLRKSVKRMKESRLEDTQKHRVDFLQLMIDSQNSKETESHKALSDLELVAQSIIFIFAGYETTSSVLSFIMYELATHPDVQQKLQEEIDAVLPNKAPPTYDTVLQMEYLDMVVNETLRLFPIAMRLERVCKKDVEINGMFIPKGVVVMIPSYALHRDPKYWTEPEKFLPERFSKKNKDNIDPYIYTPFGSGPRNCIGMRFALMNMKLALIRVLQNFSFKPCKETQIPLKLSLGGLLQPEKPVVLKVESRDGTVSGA
How it was run: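 20 nM human CYP3A4 with 25 uM Luciferin-PPXE (at KM) in 200 mM KPO4, preincubated 10 min with compound; NADPH regeneration started a 60 min RT reaction. Luciferin detected by luminescence, normalized to 57 uM ketoconazole as full inhibition.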

[3] = target: Calcium and integrin-binding protein 1 (Homo sapiens) (UniProt Q99828); test: Primary qHTS for Identification of Calcium Integrin Binding Protein 1 (CIB1) Competitor (AID 1508620);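 also: GST tagged CIB1 binding a fluorescein labelled alphaIIb integrin peptide tracer; top concentration of the series differs between compounds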
Chain of Calcium and integrin-binding protein 1 (Homo sapiens) (Q99828 whole entry, looked up): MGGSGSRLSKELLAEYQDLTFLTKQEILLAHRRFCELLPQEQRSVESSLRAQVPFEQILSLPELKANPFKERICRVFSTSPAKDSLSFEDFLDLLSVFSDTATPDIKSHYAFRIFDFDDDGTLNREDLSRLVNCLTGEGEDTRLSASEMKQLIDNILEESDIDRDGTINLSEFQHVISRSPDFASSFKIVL
How it was run: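 Fluorescence polarization competition: GST-tagged CIB1 (1 uM final) preincubated with compound 15 min at room temperature, then FITC-labelled alphaIIb peptide (100 nM final) added. After 15 min at room temperature, polarization read at Ex 480/Em 540.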

[4] = target: Cytochrome P450 3A4 (Homo sapiens) (UniProt P08684); test: qHTS Assay for Activators of Cytochrome P450 3A4 (AID 885); also: nearly all actives have a fitted effect of over 65% in size
How it was run: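 Quantitative HTS format: compounds preincubated with 20nM human CYP3A4 and Luciferin-PPXE substrate at KM, reaction started by NADPH regeneration, stopped after 60 min, luciferase luminescence read 20 min later.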

Q: Which results are given for `CCCn1c(C)nc2c(N3CCC(N4CCN(C)CC4)CC3)nc(C)nc21`?
A: outcome [1]: inactive; Potency [2]: inactive; Potency [3]: inactive

Q: Which results are given for `Cc1nc(NCc2ccccc2)c2nc(-c3ccccc3)n(CCN3CCCC3)c2n1`?
A: outcome [1]: inactive; Potency [2]: 10 µM (active); Potency [4]: inactive; Potency [3]: inactive

Q: What does the source list for `CCCCNc1nc(C)nc2c1nc(-c1ccccc1)n2CC1CCCN1CC` (stereo not given)?
A: outcome [1]: inactive; Potency [2]: 3.98 µM (active); Potency [4]: inactive; Potency [3]: inactive

Q: `CCCn1c(C)nc2c(NCCCN(CCO)CCO)nc(C)nc21` was tested. Which outcome [1] did it give?
A: The outcome was “inactive”.

Q: And the Potency [2]?
A: The Potency was “inactive”.

Q: And the Potency [3]?
A: The Potency was “inactive”.

Q: With `Cc1nc(N2CCOCC2)c2nc(-c3ccccc3)n(CCCN(C)C)c2n1` as the molecule, how does the outcome [1] read?
A: Its outcome is “inactive”.

Q: What about the Potency [2] of the same molecule?
A: The Potency was “inactive”.

Q: And the Potency [3]?
A: Its Potency is “inactive”.

Q: `CCCn1c(C)nc2c(NCCCCN(C)C)nc(C)nc21` was tested. Which outcome [1] did it give?
A: Its outcome is “inactive”.

Q: And the Potency [2]?
A: The Potency was “inactive”.

Q: What about the Potency [3] of the same molecule?
A: The Potency was “inactive”.

Q: How did the outcome [1] turn out when `CCCn1c(C)nc2c(NCCOC)nc(C)nc21` was run?
A: Its outcome is “inactive”.

Q: And the Potency [2]?
A: The Potency was “inactive”.

Q: And the Potency [3]?
A: The Potency was “inactive”.

Q: Which outcome [1] does the source give for `CCN(CC)CCCn1c(-c2ccccc2)nc2c(N3CCOCC3)nc(C)nc21` here?
A: The outcome was “inactive”.

Q: And the Potency [2]?
A: Its Potency is “inactive”.

Q: What about the Potency [3] of the same molecule?
A: The Potency was “inactive”.

Q: Which results are given for `CCCn1c(C)nc2c(N3CCN(C)CC3)nc(C)nc21`?
A: outcome [1]: inactive; Potency [2]: inactive; Potency [3]: inactive

Q: How did the outcome [1] turn out when `Cc1nc(NCc2ccccc2)c2nc(-c3ccccc3)n(CC3CCN(C)CC3)c2n1` was run?
A: Its outcome is “inactive”.

Q: What about the Potency [2] of the same molecule?
A: Its Potency is “inactive”.

Q: And the Potency [3]?
A: The Potency was “inactive”.

Q: How did the outcome [1] turn out when `CCCn1c(-c2ccc(F)cc2)nc2c(NCCN(C)C)nc(C)nc21` was run?
A: The outcome was “inactive”.

Q: What about the Potency [2] of the same molecule?
A: Its Potency is “inactive”.

Q: And the Potency [3]?
A: Its Potency is “inactive”.

Q: How did the outcome [1] turn out when `CCCn1c(C)nc2c(N(CCN(CC)CC)CCN(CC)CC)nc(C)nc21` was run?
A: The outcome was “inactive”.

Q: What about the Potency [2] of the same molecule?
A: The Potency was “inactive”.

Q: And the Potency [3]?
A: Its Potency is “inactive”.

Q: `Cc1nc(NC2CCCCC2)c2nc(-c3ccccc3)n(CCCN3CCCCC3C)c2n1` (stereo not given) was tested. Which outcome [1] did it give?
A: The outcome was “inactive”.

Q: And the Potency [2]?
A: Its Potency is 10 µM (active).

Q: And the Potency [4]?
A: Its Potency is “inactive”.

Q: What about the Potency [3] of the same molecule?
A: Its Potency is “inactive”.

Q: Which results are given for `CCN(CC)CCCCn1c(-c2ccccc2)nc2c(Nc3ccccc3)nc(C)nc21`?
A: outcome [1]: inactive; Potency [2]: inactive; Potency [3]: inactive

Q: Which outcome [1] does the source give for `CCCn1c(C)nc2c(NC(C)CN(C)C)nc(C)nc21` (stereo not given) here?
A: The outcome was “inactive”.

Q: And the Potency [3]?
A: The Potency was “inactive”.

Q: With `CCCn1c(C)nc2c(N(C)CCN(C)C)nc(C)nc21` as the molecule, how does the outcome [1] read?
A: The outcome was “inactive”.

Q: And the Potency [2]?
A: Its Potency is “inactive”.

Q: And the Potency [3]?
A: Its Potency is “inactive”.

Q: `CCCn1c(-c2ccc(F)cc2)nc2c(NC3CCN(Cc4ccccc4)CC3)nc(C)nc21` was tested. Which outcome [1] did it give?
A: The outcome was “inactive”.

Q: What about the Potency [2] of the same molecule?
A: The Potency was “inactive”.

Q: And the Potency [3]?
A: Its Potency is “inactive”.

Q: What does the source list for `CCCn1c(C)nc2c(NCCN(C)C)nc(C)nc21`?
A: outcome [1]: inactive; Potency [2]: inactive; Potency [3]: inactive

Q: Which outcome [1] does the source give for `Cc1nc(NCc2ccccc2)c2nc(-c3ccccc3)n(CCCN(C)C)c2n1` here?
A: Its outcome is “inactive”.

Q: And the Potency [2]?
A: Its Potency is 12.6 µM (active).

Q: And the Potency [4]?
A: Its Potency is “inactive”.

Q: What about the Potency [3] of the same molecule?
A: The Potency was “inactive”.

Q: With `CCN(CC)CCCCn1c(-c2ccccc2)nc2c(NCCOC)nc(C)nc21` as the molecule, how does the outcome [1] read?
A: Its outcome is “inactive”.

Q: And the Potency [2]?
A: The Potency was “inactive”.

Q: And the Potency [3]?
A: The Potency was “inactive”.

Q: What does the source list for `CCN(CC)CCCC(C)n1c(-c2ccccc2)nc2c(N(CCOC)CCOC)nc(C)nc21` (stereo not given)?
A: outcome [1]: inactive; Potency [2]: 10 µM (active); Potency [4]: inactive; Potency [3]: inactive

Q: How did the outcome [1] turn out when `CCCn1c(C)nc2c(NCC3CCCN3CC)nc(C)nc21` (stereo not given) was run?
A: Its outcome is “inactive”.

Q: What about the Potency [2] of the same molecule?
A: The Potency was “inactive”.

Q: And the Potency [3]?
A: Its Potency is “inactive”.
